Tests used:
Experiment in all cases: DAPPL (digital affinity profiling via proximity ligation, sequencing); 10 mM Tris-HCl pH 7.5, 50 mM NaCl, 1 mM DTT, 4% glycerol, room temperature, 30 min; GST-TFs on glutathione beads, 16-mer random dsDNA library, 0.1% formaldehyde crosslink after washing; high values mean tight binding
FEV = biological target: T1, FEV (Homo sapiens, UniProt Q99581 1-238); conditions: protein: recombinant; tags: N-terminal GST; dsDNA, one strand shown
T1 sequence: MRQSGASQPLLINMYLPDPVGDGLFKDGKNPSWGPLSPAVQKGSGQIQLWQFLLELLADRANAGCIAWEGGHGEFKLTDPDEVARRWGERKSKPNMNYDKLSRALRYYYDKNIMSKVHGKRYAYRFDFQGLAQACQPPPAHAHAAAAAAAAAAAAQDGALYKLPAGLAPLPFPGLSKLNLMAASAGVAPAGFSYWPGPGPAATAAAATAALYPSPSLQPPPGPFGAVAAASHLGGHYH
Procedure, shortened: (§1)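 Human transcription factors were made in yeast as GST fusions, captured on glutathione beads and barcoded with DNA. With a tag-only sample included, the pool was incubated with 200 nmole of a random double-stranded 16-mer DNA library in Tris/NaCl/DTT/glycerol buffer at room temperature for 30 min, then crosslinked with 0.1% formaldehyde after washing, ligated by proximity, amplified and sequenced. For binding signal, each hexamer's read frequency for a factor is divided by its frequency for the tag-only sample.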

ETV5 = ETV5 (Homo sapiens, UniProt P41161 1-510); conditions: protein: recombinant; tags: N-terminal GST; dsDNA, one strand shown
Chain of ETV5 (P41161 whole entry): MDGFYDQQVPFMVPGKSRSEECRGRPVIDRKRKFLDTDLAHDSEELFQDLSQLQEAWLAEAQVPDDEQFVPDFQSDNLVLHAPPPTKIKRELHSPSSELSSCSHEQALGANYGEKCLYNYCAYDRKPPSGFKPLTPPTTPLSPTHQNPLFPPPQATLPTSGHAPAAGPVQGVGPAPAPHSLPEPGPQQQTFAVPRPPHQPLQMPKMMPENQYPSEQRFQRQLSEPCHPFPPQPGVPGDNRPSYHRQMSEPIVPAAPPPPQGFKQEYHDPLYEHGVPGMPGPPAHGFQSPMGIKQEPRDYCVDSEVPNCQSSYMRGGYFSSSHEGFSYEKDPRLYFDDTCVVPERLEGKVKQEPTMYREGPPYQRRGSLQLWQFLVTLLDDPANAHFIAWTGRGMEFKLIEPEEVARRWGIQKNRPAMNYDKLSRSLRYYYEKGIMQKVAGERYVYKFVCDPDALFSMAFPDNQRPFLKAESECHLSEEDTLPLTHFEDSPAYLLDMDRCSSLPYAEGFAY
Procedure, shortened: as §1

HSF1 = HSF1 (Homo sapiens, UniProt Q00613 1-529); conditions: protein: recombinant; tags: N-terminal GST; chain copies: 3; dsDNA, one strand shown
Chain of HSF1 (Q00613 whole entry): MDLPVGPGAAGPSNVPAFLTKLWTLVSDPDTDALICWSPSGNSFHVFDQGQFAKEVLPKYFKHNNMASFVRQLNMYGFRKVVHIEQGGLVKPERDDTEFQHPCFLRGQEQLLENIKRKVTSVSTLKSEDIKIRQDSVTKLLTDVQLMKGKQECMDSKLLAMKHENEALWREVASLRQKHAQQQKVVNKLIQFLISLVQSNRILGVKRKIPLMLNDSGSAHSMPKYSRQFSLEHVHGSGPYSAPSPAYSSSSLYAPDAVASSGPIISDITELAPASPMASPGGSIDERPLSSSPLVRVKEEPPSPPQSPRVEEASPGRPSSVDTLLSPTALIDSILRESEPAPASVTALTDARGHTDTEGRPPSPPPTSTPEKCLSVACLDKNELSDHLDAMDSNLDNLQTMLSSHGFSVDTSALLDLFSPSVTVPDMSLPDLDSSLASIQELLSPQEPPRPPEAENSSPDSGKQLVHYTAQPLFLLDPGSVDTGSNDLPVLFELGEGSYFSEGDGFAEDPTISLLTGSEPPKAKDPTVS
Procedure, shortened: as §1

SPIC = biological target: T2, SPIC (Homo sapiens, UniProt Q8N5J4 1-248); conditions: protein: recombinant; tags: N-terminal GST; dsDNA, one strand shown
T2 sequence: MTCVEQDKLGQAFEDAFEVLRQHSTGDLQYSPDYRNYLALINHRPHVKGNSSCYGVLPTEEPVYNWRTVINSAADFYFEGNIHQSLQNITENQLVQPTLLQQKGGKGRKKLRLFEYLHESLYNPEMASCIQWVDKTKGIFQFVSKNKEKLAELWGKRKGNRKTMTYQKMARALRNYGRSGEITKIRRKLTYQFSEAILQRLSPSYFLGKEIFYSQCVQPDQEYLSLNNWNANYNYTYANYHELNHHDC
Procedure, shortened: as §1

ELF4 = ELF4 (Homo sapiens, UniProt Q99607 1-663); conditions: protein: recombinant; tags: N-terminal GST; dsDNA, one strand shown
Chain of ELF4 (Q99607 whole entry): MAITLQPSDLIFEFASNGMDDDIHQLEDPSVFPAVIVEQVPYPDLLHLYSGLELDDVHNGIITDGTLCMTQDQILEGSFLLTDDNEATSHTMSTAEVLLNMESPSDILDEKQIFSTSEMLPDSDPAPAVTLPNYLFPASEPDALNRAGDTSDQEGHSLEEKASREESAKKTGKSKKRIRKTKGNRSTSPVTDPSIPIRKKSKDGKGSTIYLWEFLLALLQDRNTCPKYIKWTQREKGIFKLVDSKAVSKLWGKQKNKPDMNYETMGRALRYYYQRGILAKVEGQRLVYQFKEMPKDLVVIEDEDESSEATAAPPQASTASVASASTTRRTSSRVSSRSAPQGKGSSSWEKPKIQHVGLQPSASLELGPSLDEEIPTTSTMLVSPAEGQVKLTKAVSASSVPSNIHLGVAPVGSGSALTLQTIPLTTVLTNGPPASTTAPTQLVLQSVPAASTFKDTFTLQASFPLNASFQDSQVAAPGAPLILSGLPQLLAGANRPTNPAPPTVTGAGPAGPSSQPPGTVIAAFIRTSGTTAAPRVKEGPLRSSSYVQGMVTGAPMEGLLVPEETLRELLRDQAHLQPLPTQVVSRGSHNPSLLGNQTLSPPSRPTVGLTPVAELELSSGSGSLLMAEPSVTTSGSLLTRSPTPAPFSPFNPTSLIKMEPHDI
Procedure, shortened: as §1

ELK4 = biological target: T3, ELK4 (Homo sapiens, UniProt P28324-2 1-405); conditions: protein: recombinant; tags: N-terminal GST; dsDNA, one strand shown
T3 sequence: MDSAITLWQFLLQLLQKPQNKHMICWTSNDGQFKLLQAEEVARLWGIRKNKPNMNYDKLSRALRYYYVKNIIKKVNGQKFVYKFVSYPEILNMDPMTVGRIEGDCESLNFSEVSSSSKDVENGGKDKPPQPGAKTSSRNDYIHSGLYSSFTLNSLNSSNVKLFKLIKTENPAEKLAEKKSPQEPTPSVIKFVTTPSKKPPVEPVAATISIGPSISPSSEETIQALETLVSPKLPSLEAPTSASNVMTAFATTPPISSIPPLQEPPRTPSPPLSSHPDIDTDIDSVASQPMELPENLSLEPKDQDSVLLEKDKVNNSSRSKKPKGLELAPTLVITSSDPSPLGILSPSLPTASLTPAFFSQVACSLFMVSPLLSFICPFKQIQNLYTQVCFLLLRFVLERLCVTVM
Procedure, shortened: as §1

ETV2 = biological target: T4, ETV2 (Homo sapiens, UniProt O00321 1-342); conditions: protein: recombinant; tags: N-terminal GST; dsDNA, one strand shown
T4 sequence: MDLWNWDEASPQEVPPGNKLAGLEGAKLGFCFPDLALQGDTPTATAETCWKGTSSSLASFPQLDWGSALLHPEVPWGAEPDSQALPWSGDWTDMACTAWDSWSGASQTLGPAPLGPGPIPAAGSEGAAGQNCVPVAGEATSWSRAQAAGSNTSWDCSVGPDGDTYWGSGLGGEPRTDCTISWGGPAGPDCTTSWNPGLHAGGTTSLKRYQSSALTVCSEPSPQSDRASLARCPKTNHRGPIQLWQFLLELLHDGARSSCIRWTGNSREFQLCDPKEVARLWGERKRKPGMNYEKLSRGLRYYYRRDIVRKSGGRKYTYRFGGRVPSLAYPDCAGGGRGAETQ
Procedure, shortened: as §1

ELF3 = biological target: T5, ELF3 (Homo sapiens, UniProt P78545 1-371); conditions: protein: recombinant; tags: N-terminal GST; dsDNA, one strand shown
T5 sequence: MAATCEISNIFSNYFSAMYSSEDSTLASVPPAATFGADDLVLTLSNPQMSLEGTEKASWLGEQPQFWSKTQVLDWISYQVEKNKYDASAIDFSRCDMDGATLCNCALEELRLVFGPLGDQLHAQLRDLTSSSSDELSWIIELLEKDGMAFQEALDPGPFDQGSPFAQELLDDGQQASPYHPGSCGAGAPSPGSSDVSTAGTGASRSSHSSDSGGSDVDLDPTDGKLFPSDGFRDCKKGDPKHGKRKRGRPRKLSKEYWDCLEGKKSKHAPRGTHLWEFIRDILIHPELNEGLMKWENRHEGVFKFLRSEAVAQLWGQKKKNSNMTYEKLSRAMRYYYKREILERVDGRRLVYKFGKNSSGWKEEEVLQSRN
Procedure, shortened: as §1

CRX = CRX (Homo sapiens, UniProt O43186 1-299); conditions: protein: recombinant; tags: N-terminal GST; dsDNA, one strand shown
Chain of CRX (O43186 whole entry): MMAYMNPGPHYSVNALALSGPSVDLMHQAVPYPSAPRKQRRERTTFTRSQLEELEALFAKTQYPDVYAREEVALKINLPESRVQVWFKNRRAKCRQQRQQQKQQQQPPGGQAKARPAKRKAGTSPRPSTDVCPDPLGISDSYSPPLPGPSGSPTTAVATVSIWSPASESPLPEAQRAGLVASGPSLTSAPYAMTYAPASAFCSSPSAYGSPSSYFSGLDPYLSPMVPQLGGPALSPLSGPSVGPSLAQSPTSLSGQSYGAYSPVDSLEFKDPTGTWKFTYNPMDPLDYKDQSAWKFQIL
Procedure, shortened: as §1

ETV1 = ETV1 (Homo sapiens, UniProt P50549 1-477); conditions: protein: recombinant; tags: N-terminal GST; dsDNA, one strand shown
Chain of ETV1 (P50549 whole entry): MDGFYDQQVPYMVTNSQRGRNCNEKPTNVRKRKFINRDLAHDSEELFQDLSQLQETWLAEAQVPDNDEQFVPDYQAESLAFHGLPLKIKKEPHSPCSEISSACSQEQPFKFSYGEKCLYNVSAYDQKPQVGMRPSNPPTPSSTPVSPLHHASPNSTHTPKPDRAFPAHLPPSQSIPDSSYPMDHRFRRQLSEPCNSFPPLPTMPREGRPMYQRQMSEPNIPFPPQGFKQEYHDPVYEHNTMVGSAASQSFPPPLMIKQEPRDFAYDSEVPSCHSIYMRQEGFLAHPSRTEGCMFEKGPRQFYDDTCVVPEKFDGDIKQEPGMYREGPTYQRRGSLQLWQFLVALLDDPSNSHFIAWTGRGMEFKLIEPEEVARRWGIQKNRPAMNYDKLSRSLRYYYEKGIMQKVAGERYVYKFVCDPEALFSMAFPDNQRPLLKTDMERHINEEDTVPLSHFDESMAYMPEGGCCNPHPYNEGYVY
Procedure, shortened: as §1

ERF = biological target: T6, ERF (Homo sapiens, UniProt P50548 1-548); conditions: protein: recombinant; tags: N-terminal GST; dsDNA, one strand shown
T6 sequence: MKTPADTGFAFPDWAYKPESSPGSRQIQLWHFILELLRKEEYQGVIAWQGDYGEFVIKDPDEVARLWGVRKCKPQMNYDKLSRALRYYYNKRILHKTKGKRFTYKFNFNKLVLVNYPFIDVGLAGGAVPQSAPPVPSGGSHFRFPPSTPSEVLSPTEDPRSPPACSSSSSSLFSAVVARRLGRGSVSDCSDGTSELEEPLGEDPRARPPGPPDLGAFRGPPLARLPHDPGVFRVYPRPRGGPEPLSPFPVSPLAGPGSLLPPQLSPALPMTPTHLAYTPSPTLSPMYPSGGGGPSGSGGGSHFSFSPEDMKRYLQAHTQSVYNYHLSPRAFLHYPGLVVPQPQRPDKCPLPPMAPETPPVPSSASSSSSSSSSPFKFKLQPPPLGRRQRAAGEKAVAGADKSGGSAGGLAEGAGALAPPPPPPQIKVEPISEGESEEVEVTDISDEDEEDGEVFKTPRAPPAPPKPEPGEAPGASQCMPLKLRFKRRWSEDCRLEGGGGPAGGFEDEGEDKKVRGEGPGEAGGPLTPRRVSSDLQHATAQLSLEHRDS
Procedure, shortened: as §1

ETV3L = biological target: T7, ETV3L (Homo sapiens, UniProt Q6ZN32 1-361); conditions: protein: recombinant; tags: N-terminal GST; dsDNA, one strand shown
T7 sequence: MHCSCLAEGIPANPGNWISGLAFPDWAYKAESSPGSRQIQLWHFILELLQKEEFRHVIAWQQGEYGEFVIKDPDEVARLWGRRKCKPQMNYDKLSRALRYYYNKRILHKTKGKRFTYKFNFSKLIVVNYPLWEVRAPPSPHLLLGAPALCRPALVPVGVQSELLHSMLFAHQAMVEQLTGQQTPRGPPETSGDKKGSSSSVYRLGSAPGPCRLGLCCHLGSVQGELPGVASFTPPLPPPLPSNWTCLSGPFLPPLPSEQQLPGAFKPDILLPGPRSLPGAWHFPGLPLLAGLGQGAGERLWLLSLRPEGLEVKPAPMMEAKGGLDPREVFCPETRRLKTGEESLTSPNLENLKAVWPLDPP
Procedure, shortened: as §1

ETS2 = biological target: T8, ETS2 (Homo sapiens, UniProt P15036 1-469); conditions: protein: recombinant; tags: N-terminal GST; dsDNA, one strand shown
T8 sequence: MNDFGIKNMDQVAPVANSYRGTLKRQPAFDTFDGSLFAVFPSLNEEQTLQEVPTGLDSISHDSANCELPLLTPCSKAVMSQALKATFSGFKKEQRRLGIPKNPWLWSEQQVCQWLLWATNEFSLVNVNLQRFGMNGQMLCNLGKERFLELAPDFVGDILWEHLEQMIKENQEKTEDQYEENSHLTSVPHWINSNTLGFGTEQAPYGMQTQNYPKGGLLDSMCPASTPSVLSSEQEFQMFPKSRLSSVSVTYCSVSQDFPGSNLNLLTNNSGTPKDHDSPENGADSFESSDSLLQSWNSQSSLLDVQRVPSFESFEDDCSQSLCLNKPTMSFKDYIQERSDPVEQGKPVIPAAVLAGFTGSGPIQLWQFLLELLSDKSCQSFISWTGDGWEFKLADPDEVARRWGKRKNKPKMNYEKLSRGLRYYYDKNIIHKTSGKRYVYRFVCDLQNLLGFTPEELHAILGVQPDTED
Procedure, shortened: as §1

SPDEF = biological target: T9, SPDEF (Homo sapiens, UniProt O95238 1-335); conditions: protein: recombinant; tags: N-terminal GST; dsDNA, one strand shown
T9 sequence: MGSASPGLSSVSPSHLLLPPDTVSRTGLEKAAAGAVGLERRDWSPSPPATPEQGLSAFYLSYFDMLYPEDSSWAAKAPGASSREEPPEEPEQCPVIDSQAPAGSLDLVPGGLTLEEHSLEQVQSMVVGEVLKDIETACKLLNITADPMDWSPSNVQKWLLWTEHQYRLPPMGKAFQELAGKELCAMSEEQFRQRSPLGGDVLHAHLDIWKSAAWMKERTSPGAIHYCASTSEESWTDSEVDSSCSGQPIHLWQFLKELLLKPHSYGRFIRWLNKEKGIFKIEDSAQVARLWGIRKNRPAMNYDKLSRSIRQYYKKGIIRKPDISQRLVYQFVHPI
Procedure, shortened: as §1

ETV7 = biological target: T10, ETV7 (Homo sapiens, UniProt Q9Y603 1-341); conditions: protein: recombinant; tags: N-terminal GST; dsDNA, one strand shown
T10 sequence: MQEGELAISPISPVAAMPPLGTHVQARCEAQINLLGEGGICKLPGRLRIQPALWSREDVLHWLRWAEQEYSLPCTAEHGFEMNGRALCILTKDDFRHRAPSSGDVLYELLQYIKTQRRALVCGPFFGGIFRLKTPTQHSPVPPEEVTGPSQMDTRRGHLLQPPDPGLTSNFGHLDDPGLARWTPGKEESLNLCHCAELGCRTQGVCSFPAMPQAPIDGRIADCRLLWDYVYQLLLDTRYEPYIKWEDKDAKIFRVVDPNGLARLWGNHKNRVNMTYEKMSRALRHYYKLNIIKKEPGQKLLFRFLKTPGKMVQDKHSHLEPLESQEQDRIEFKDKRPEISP
Procedure, shortened: as §1

ELF5 = biological target: T11, ELF5 (Homo sapiens, UniProt Q9UKW6-2 1-255); conditions: protein: recombinant; tags: N-terminal GST; dsDNA, one strand shown
T11 sequence: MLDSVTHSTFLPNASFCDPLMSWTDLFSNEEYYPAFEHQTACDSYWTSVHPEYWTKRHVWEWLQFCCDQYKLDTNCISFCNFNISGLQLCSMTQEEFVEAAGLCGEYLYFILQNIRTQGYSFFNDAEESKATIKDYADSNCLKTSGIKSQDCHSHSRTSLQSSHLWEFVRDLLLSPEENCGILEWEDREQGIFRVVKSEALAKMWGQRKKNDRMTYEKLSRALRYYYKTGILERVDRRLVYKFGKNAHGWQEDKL
Procedure, shortened: as §1

ETV3 = biological target: T12, ETV3 (Homo sapiens, UniProt P41162-2 1-143); conditions: protein: recombinant; tags: N-terminal GST; dsDNA, one strand shown
T12 sequence: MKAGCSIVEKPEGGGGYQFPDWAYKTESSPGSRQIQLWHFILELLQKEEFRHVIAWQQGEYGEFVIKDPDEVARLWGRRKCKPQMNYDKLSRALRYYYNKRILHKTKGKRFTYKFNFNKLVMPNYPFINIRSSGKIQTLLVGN
Procedure, shortened: as §1

ETV6 = ETV6 (Homo sapiens, UniProt P41212 1-452); conditions: protein: recombinant; tags: N-terminal GST; dsDNA, one strand shown
Chain of ETV6 (P41212 whole entry): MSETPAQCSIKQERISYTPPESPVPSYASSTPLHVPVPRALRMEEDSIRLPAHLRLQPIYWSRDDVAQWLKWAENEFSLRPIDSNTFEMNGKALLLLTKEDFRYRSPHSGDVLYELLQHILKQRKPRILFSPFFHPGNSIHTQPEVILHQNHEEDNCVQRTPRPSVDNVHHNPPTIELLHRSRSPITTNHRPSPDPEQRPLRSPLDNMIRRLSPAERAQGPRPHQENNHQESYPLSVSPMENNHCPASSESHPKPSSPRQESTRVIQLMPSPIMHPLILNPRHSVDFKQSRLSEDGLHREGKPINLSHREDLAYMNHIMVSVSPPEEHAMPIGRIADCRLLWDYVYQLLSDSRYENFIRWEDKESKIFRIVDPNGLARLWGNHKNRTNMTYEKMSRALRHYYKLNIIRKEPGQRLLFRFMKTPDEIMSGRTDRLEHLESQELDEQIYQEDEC
Procedure, shortened: as §1

TCCTGT
binding signal (FEV): 1.85 fold enrichment (6-mer frequency, TF over GST control) | binding signal (ETV5): 2.04 fold enrichment (6-mer frequency, TF over GST control) | binding signal (HSF1): 1.14 fold enrichment (6-mer frequency, TF over GST control) | binding signal (SPIC): 1.87 fold enrichment (6-mer frequency, TF over GST control) | binding signal (ELF4): 1.65 fold enrichment (6-mer frequency, TF over GST control) | binding signal (ELK4): 1.56 fold enrichment (6-mer frequency, TF over GST control) | binding signal (ETV2): 1.71 fold enrichment (6-mer frequency, TF over GST control) | binding signal (ELF3): 1.78 fold enrichment (6-mer frequency, TF over GST control) | binding signal (CRX): 1.16 fold enrichment (6-mer frequency, TF over GST control) | binding signal (ETV1): 1.89 fold enrichment (6-mer frequency, TF over GST control) | binding signal (ERF): 1.6 fold enrichment (6-mer frequency, TF over GST control) | binding signal (ETV3L): 1.88 fold enrichment (6-mer frequency, TF over GST control) | binding signal (ETS2): 1.84 fold enrichment (6-mer frequency, TF over GST control) | binding signal (SPDEF): 2.32 fold enrichment (6-mer frequency, TF over GST control) | binding signal (ETV7): 1.89 fold enrichment (6-mer frequency, TF over GST control) | binding signal (ELF5): 2.35 fold enrichment (6-mer frequency, TF over GST control) | binding signal (ETV3): 1.89 fold enrichment (6-mer frequency, TF over GST control) | binding signal (ETV6): 1.84 fold enrichment (6-mer frequency, TF over GST control)
